Results: PubChem BioAssay (NCI)
About 79,000 compounds went through this panel and 15% of them were active in at least one assay; those are over-represented in the sample as a whole. Cut-off read from the data, not from the text of the source: active = growth inhibition above about 70%; inactive = the rest.

Assays:
[1] = NCI Yeast Anticancer Drug Screen. Data for the rad50 strain (AID 155);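 note: 0% = growth of vehicle-only cultures of the same strain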; conditions: S. cerevisiae rad50 strain growth inhibition; at 50.0 µM; hits give high values
How it was run: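 Inhibition values express reduced yeast growth in compound-treated cultures relative to vehicle-treated controls.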

[2] = NCI Yeast Anticancer Drug Screen. Data for the mec2-1 strain (AID 157); conditions: S. cerevisiae mec2-1 strain, at 50.0 µM, hits give high values
How it was run: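 Test agents were screened against the mec2-1 yeast strain, with defined DNA repair or cell cycle alteration. Growth was scored as inhibition against vehicle-only controls.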

[3] = NCI Yeast Anticancer Drug Screen. Data for the sgs1 mgt1 strain (AID 161);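 note: 0% = growth of cultures given vehicle only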; conditions: S. cerevisiae sgs1 mgt1 strain, at 50.0 µM, hits give high values
How it was run: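 Inhibition of yeast growth, normalised to vehicle-treated controls, is reported for a strain bearing genetic alterations in DNA damage repair.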

[4] = NCI Yeast Anticancer Drug Screen. Data for the cln2 rad14 strain (AID 165);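 note: 0% = growth equal to vehicle treated cultures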; conditions: S. cerevisiae cln2 rad14 strain, at 50.0 µM, hits give high values
How it was run: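 Growth of compound-exposed yeast (cln2 rad14 genotype) measured and expressed as inhibition relative to vehicle.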

[5] = NCI Yeast Anticancer Drug Screen. Data for the bub3 strain (AID 167); conditions: S. cerevisiae bub3 mutant strain, at 50.0 µM, hits give high values
How it was run: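 Steps: expose the mutant yeast strain to compound; grow alongside vehicle-treated cultures; measure growth; express inhibition against the vehicle cultures.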

[6] = NCI Yeast Anticancer Drug Screen. Data for the mlh1 rad18 strain (AID 175); conditions: S. cerevisiae mlh1 rad18 strain growth inhibition; at 50.0 µM; hits give high values
How it was run: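 In this whole-cell yeast screen, a strain with altered DNA damage repair is challenged with compound, and its growth is measured against matched vehicle-treated controls.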

Measured: growth inhibition

O=C1C2C(C(=O)N1c1ccc(O)cc1)C1(Cl)C(Cl)=C(Cl)C2(Cl)C1(Cl)Cl (centres undefined)
inactive: [1] -0.45% | [2] -11.8% | [3] 1.9% | [4] -0.1% | [5] -19.6% | [6] 1%

CC12CC3OC(=O)C1COC14OC5(C2C1=O)C(O)(CCC1C4CC(O)C2(O)CC=CC(=O)C12C)C(=O)OC35C (centres undefined)
inactive: [1] 5.85% | [2] 7.95% | [3] 8.3% | [4] 11.2% | [5] -1.3% | [6] -40.8%

COC(=O)c1ccccc1NC(=O)C(=O)CC(=O)CC(c1ccccc1)c1c(O)c2ccccc2oc1=O (centres undefined)
inactive: [1] -15.7% | [2] -3.5% | [3] 15.9% | [4] 11.3% | [5] 24.9% | [6] 21.2%

CC(C)OP(=S)(OC(C)C)SSSP(=S)(OC(C)C)OC(C)C
inactive: [1] 14.2% | [2] 3.75% | [3] 1.95% | [4] -3.1% | [5] 12.7% | [6] 6.25%

O=C(Cc1ccccc1)OCCBr
inactive: [1] -8.95% | [2] 4.65% | [3] 0.95% | [4] 15.1% | [5] -16.2% | [6] -2.05%

CO[C@H]1C=C[C@@]23c4cc5c(cc4CO[C@]2(O)CN(C)[C@H]3C1)OCO5
inactive: [1] -16.2% | [2] -1.35% | [3] -10.8% | [4] -1.35% | [5] 1.8% | [6] -41%

CCn1nnnc1N
inactive: [1] 3.35% | [2] 15.9% | [3] 11.1% | [4] 16.4% | [5] 17.8% | [6] 14%

C[N+]1(CC2CC2)C2CC(OC(=O)C(CO)c3ccccc3)CC1C1OC12 (centres undefined)
inactive: [1] 11.1% | [2] 23.9% | [3] 10.7% | [4] 9.55% | [5] -0.6% | [6] -33.5%

[N-]=[N+]=Nc1cc(=O)oc2ccccc12
inactive: [1] 25.6% | [2] 10.2% | [3] -8.25% | [4] 13.6% | [5] 0.9% | [6] 1.1%

CC1C(=O)OC2CC[N+]3([O-])CC=C(COC(=O)C(C)(O)C1(C)O)C23 (centres undefined)
inactive: [1] -0.6% | [2] -37.2% | [3] -14.7% | [4] -5.25% | [5] -9.25% | [6] -84.4%

O=C(CCC(=O)Oc1ccc(S(=O)(=O)F)cc1)Oc1ccc(S(=O)(=O)F)cc1
inactive: [1] 49.1% | [2] 15.3% | [3] 44.3% | [4] 26.1% | [5] 7.65% | [6] 9.8%

COc1ccc(/C=C/C(=O)c2c(-c3ccccc3)nn(C)c(=O)c2N2CC2C)cc1 (centres undefined)
inactive: [1] -11.6% | [2] 19.9% | [3] -10.4% | [4] -7.2% | [5] -4.8% | [6] -13.4%

Cc1ccc(CI)cc1
inactive: [1] -2.15% | [2] -6.7% | [3] -22.9% | [4] 18.9% | [5] 20.1% | [6] 19.5%

O=P(c1ccccc1)(c1ccccc1)c1ccccc1.O=P(c1ccccc1)(c1ccccc1)c1ccccc1.O=P(c1ccccc1)(c1ccccc1)c1ccccc1.O=P(c1ccccc1)(c1ccccc1)c1ccccc1.[Co+2].[O-][Cl+3]([O-])([O-])O
inactive: [1] 22.7% | [2] 3.45% | [3] 17.9% | [4] 20.9% | [5] 13.8% | [6] 16.3%

OP(=S)(OCc1ccccc1)OCc1ccccc1
inactive: [1] 18.9% | [2] 19.6% | [3] 5.95% | [4] -13.8% | [5] 17.9% | [6] 4.55%

CCOC(=O)C(C)Br (centres undefined)
inactive: [1] 15% | [2] 5.3% | [3] 28.3% | [4] -24.7% | [5] 44.6% | [6] -8.2%

CC(C)OC(=O)Nc1cccc(Cl)c1
inactive: [1] 25.9% | [2] 1.75% | [3] 23.9% | [4] -3.85% | [5] 0.3% | [6] 4.5%

CC1(C)N=C(N)N=C(N)N1c1cccc(CCC(=O)Nc2ccc[n+](Cc3ccc(S(=O)(=O)F)cc3)c2)c1
inactive: [1] -1.3% | [2] -8.35% | [3] 13.4% | [4] -17.8% | [5] -9.55% | [6] -11.9%

O=c1oc2ccccc2c(O)c1C(c1cnc2ccccc2c1)c1c(O)c2ccccc2oc1=O
inactive: [1] 33.4% | [2] 40.2% | [3] 12.7% | [4] 26.2% | [5] -5.7% | [6] 47%
